# Results reported in paper PMC11006913.
# Changes are numbered by the printed parent chain.
# Target: HESX1 (Homo sapiens, UniProt Q9UBX0 95-180)
# Assay: PBM; 200 nM protein, PBS
# Conditions: dsDNA, one strand shown
# Sequence of HESX1 (Q9UBX0 95-180): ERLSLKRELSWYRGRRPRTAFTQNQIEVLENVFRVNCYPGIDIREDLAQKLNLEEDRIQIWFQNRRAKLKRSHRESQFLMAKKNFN
row,Sequence,binding signal
1,AATTAGCT,"11.6 upbm affinity estimate (log intensity, higher = more binding, comparable within an allelic series)"
2,CACTTAGA,"7.94 upbm affinity estimate (log intensity, higher = more binding, comparable within an allelic series)"
3,CTAATTGC,"12.5 upbm affinity estimate (log intensity, higher = more binding, comparable within an allelic series)"
4,CTTCCGTC,"6.45 upbm affinity estimate (log intensity, higher = more binding, comparable within an allelic series)"
5,CCGCGTCG,"6.33 upbm affinity estimate (log intensity, higher = more binding, comparable within an allelic series)"
6,CCAGCGCG,"6.41 upbm affinity estimate (log intensity, higher = more binding, comparable within an allelic series)"

# Target: HOXA2 (Homo sapiens, UniProt O43364 129-215, R185T)
# Assay: PBM; 200 nM protein, PBS
# Conditions: dsDNA, one strand shown
# Sequence of HOXA2 (O43364 129-215 R185T): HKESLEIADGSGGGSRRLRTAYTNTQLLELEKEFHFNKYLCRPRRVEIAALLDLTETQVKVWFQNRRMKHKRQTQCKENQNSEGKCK
row,Sequence,binding signal
1,CTAATTGC,"13.1 upbm affinity estimate (log intensity, higher = more binding, comparable within an allelic series)"
2,CGGGCTCC,"6.41 upbm affinity estimate (log intensity, higher = more binding, comparable within an allelic series)"
3,CCAGGCCG,"7.21 upbm affinity estimate (log intensity, higher = more binding, comparable within an allelic series)"
4,GCACTTAA,"10.2 upbm affinity estimate (log intensity, higher = more binding, comparable within an allelic series)"

# Target: HOXA4 (Homo sapiens, UniProt Q00056 201-287, R217L)
# Assay: PBM; 200 nM protein, PBS
# Conditions: dsDNA, one strand shown
# Sequence of HOXA4 (Q00056 201-287 R217L): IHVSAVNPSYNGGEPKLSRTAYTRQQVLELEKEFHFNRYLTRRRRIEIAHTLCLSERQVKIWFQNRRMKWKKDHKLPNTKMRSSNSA
row,Sequence,binding signal
1,CTAATTGC,"11.8 upbm affinity estimate (log intensity, higher = more binding, comparable within an allelic series)"
2,CCGGAGCC,"9.76 upbm affinity estimate (log intensity, higher = more binding, comparable within an allelic series)"
3,CGGGCTCC,"9.45 upbm affinity estimate (log intensity, higher = more binding, comparable within an allelic series)"

# Target: HOXB9 (Homo sapiens, UniProt P17482 171-250)
# Assay: PBM; 200 nM protein, PBS
# Conditions: dsDNA, one strand shown
# Sequence of HOXB9 (P17482 171-250): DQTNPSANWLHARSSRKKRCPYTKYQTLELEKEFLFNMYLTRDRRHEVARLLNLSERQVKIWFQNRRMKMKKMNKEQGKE
row,Sequence,binding signal
1,CACTTATA,"10.4 upbm affinity estimate (log intensity, higher = more binding, comparable within an allelic series)"
2,CGGGCTCC,"7.77 upbm affinity estimate (log intensity, higher = more binding, comparable within an allelic series)"
3,GCCACTTA,"10.1 upbm affinity estimate (log intensity, higher = more binding, comparable within an allelic series)"
4,CGCCCGAG,"8.15 upbm affinity estimate (log intensity, higher = more binding, comparable within an allelic series)"

# Target: HOXB4 (Homo sapiens, UniProt P17483 148-234, V174I)
# Assay: PBM; 200 nM protein, PBS
# Conditions: dsDNA, one strand shown
# Sequence of HOXB4 (P17483 148-234 V174I): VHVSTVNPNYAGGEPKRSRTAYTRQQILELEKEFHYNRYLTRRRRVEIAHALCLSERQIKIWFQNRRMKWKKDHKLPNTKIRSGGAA
row,Sequence,binding signal
1,CACGCGTG,"7.9 upbm affinity estimate (log intensity, higher = more binding, comparable within an allelic series)"
2,ACGGCGGC,"7.56 upbm affinity estimate (log intensity, higher = more binding, comparable within an allelic series)"
3,CCCGGCGG,"7.61 upbm affinity estimate (log intensity, higher = more binding, comparable within an allelic series)"
4,CTAATTGC,"13.7 upbm affinity estimate (log intensity, higher = more binding, comparable within an allelic series)"
5,CGGACCCG,"7.9 upbm affinity estimate (log intensity, higher = more binding, comparable within an allelic series)"
6,ACGGCTGG,"7.93 upbm affinity estimate (log intensity, higher = more binding, comparable within an allelic series)"
7,CGGGCTCC,"6.92 upbm affinity estimate (log intensity, higher = more binding, comparable within an allelic series)"
8,ATCAAGTG,"10.4 upbm affinity estimate (log intensity, higher = more binding, comparable within an allelic series)"
9,CCGCGTCG,"7.36 upbm affinity estimate (log intensity, higher = more binding, comparable within an allelic series)"
10,CGCCCGAG,"7.79 upbm affinity estimate (log intensity, higher = more binding, comparable within an allelic series)"

# Target: T1, NKX2-6 (Homo sapiens, UniProt A6NCS4 118-204, R150C)
# T1 sequence: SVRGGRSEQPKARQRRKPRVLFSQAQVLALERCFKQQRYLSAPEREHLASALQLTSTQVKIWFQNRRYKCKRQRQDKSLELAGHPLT
# Assay: PBM; 200 nM protein, PBS
# Conditions: dsDNA, one strand shown
row,Sequence,binding signal
1,AAGTGGAG,"11.7 upbm affinity estimate (log intensity, higher = more binding, comparable within an allelic series)"
2,CTTAAGTA,"11.7 upbm affinity estimate (log intensity, higher = more binding, comparable within an allelic series)"
3,CACTTAGA,"11.7 upbm affinity estimate (log intensity, higher = more binding, comparable within an allelic series)"
4,CACTTTAA,"11.7 upbm affinity estimate (log intensity, higher = more binding, comparable within an allelic series)"
5,CACTTAAC,"11.8 upbm affinity estimate (log intensity, higher = more binding, comparable within an allelic series)"
6,GTACTTAA,"12 upbm affinity estimate (log intensity, higher = more binding, comparable within an allelic series)"
7,AATAAGTG,"11.8 upbm affinity estimate (log intensity, higher = more binding, comparable within an allelic series)"
8,ACCACTTA,"12.3 upbm affinity estimate (log intensity, higher = more binding, comparable within an allelic series)"
9,ACGCGCAG,"9.46 upbm affinity estimate (log intensity, higher = more binding, comparable within an allelic series)"
10,CACTTATA,"12.1 upbm affinity estimate (log intensity, higher = more binding, comparable within an allelic series)"
11,ACACTTAT,"11.9 upbm affinity estimate (log intensity, higher = more binding, comparable within an allelic series)"
12,CTACTTAA,"11.5 upbm affinity estimate (log intensity, higher = more binding, comparable within an allelic series)"
13,CCACTTTA,"12 upbm affinity estimate (log intensity, higher = more binding, comparable within an allelic series)"
14,ATCAAGTG,"12 upbm affinity estimate (log intensity, higher = more binding, comparable within an allelic series)"
15,ATAAGTAC,"12 upbm affinity estimate (log intensity, higher = more binding, comparable within an allelic series)"
16,AAGTACCT,"11.7 upbm affinity estimate (log intensity, higher = more binding, comparable within an allelic series)"
17,AAGCACTT,"11.8 upbm affinity estimate (log intensity, higher = more binding, comparable within an allelic series)"
18,GCACTTAA,"12 upbm affinity estimate (log intensity, higher = more binding, comparable within an allelic series)"
19,GCCACTTA,"12.2 upbm affinity estimate (log intensity, higher = more binding, comparable within an allelic series)"

# Target: CRX (Homo sapiens, UniProt O43186 26-111, E42D)
# Assay: PBM; 200 nM protein, PBS
# Conditions: dsDNA, one strand shown
# Sequence of CRX (O43186 26-111 E42D): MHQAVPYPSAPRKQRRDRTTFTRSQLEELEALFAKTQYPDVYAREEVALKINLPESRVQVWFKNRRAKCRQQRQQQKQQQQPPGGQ
row,Sequence,binding signal
1,CGGTCCAA,"8.43 upbm affinity estimate (log intensity, higher = more binding, comparable within an allelic series)"
2,CGGACCCG,"8.29 upbm affinity estimate (log intensity, higher = more binding, comparable within an allelic series)"
3,CCGGCGCG,"8.4 upbm affinity estimate (log intensity, higher = more binding, comparable within an allelic series)"
4,CGAACGCC,"8.15 upbm affinity estimate (log intensity, higher = more binding, comparable within an allelic series)"
5,ATTACGTA,"10.4 upbm affinity estimate (log intensity, higher = more binding, comparable within an allelic series)"

# Target: MSX2 (Homo sapiens, UniProt P35548 130-214, R199I)
# Assay: PBM; 200 nM protein, PBS
# Conditions: dsDNA, one strand shown
# Sequence of MSX2 (P35548 130-214 R199I): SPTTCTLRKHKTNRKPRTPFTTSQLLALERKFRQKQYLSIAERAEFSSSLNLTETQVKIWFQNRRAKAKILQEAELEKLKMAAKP
row,Sequence,binding signal
1,AATTAGCT,"12.3 upbm affinity estimate (log intensity, higher = more binding, comparable within an allelic series)"
2,CTAATTGC,"13 upbm affinity estimate (log intensity, higher = more binding, comparable within an allelic series)"
3,CGGGCTCC,"9.06 upbm affinity estimate (log intensity, higher = more binding, comparable within an allelic series)"

# Target: ALX1 (Homo sapiens, UniProt Q15699 118-204, L144V)
# Assay: PBM; 200 nM protein, PBS
# Conditions: dsDNA, one strand shown
# Sequence of ALX1 (Q15699 118-204 L144V): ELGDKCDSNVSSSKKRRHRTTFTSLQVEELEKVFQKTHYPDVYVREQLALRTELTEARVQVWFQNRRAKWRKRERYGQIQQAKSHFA
row,Sequence,binding signal
1,AATTAGCT,"11.5 upbm affinity estimate (log intensity, higher = more binding, comparable within an allelic series)"
2,CTTAAGTA,"9.02 upbm affinity estimate (log intensity, higher = more binding, comparable within an allelic series)"
3,CTAATTGC,"11.5 upbm affinity estimate (log intensity, higher = more binding, comparable within an allelic series)"
4,CCGGCGCG,"6.28 upbm affinity estimate (log intensity, higher = more binding, comparable within an allelic series)"
5,CGAACGCC,"6.33 upbm affinity estimate (log intensity, higher = more binding, comparable within an allelic series)"
6,CCACTTTA,"8.4 upbm affinity estimate (log intensity, higher = more binding, comparable within an allelic series)"

# Target: ALX3 (Homo sapiens, UniProt O95076 139-225, N203Q)
# Assay: PBM; 200 nM protein, PBS
# Conditions: dsDNA, one strand shown
# Sequence of ALX3 (O95076 139-225 N203Q): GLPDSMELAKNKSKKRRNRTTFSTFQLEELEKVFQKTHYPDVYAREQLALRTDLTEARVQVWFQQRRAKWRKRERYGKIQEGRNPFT
row,Sequence,binding signal
1,AATTAGCT,"8.34 upbm affinity estimate (log intensity, higher = more binding, comparable within an allelic series)"
2,CTAATTGC,"8.22 upbm affinity estimate (log intensity, higher = more binding, comparable within an allelic series)"
3,CGGGCTCC,"7.6 upbm affinity estimate (log intensity, higher = more binding, comparable within an allelic series)"

# Target: T2, NKX2-6 (Homo sapiens, UniProt A6NCS4 118-204)
# T2 sequence: T1 sequence with C33R
# Assay: PBM; 200 nM protein, PBS
# Conditions: dsDNA, one strand shown
row,Sequence,binding signal
1,AAGTGGAG,"13.3 upbm affinity estimate (log intensity, higher = more binding, comparable within an allelic series)"
2,CTTAAGTA,"13.7 upbm affinity estimate (log intensity, higher = more binding, comparable within an allelic series)"
3,CACTTAGA,"13.6 upbm affinity estimate (log intensity, higher = more binding, comparable within an allelic series)"
4,CACTTTAA,"13.4 upbm affinity estimate (log intensity, higher = more binding, comparable within an allelic series)"
5,CACTTAAC,"13.7 upbm affinity estimate (log intensity, higher = more binding, comparable within an allelic series)"
6,GTACTTAA,"13.9 upbm affinity estimate (log intensity, higher = more binding, comparable within an allelic series)"
7,AATAAGTG,"13.3 upbm affinity estimate (log intensity, higher = more binding, comparable within an allelic series)"
8,ACCACTTA,"14 upbm affinity estimate (log intensity, higher = more binding, comparable within an allelic series)"
9,CACTTATA,"13.8 upbm affinity estimate (log intensity, higher = more binding, comparable within an allelic series)"
10,ACACTTAT,"13.6 upbm affinity estimate (log intensity, higher = more binding, comparable within an allelic series)"
11,CTACTTAA,"13.6 upbm affinity estimate (log intensity, higher = more binding, comparable within an allelic series)"
12,CCACTTTA,"13.5 upbm affinity estimate (log intensity, higher = more binding, comparable within an allelic series)"
13,CGGGCTCC,"9.11 upbm affinity estimate (log intensity, higher = more binding, comparable within an allelic series)"
14,ATCAAGTG,"13.7 upbm affinity estimate (log intensity, higher = more binding, comparable within an allelic series)"
15,ATAAGTAC,"13.6 upbm affinity estimate (log intensity, higher = more binding, comparable within an allelic series)"
16,AAGTACCT,"13.4 upbm affinity estimate (log intensity, higher = more binding, comparable within an allelic series)"
17,AAGCACTT,"13.5 upbm affinity estimate (log intensity, higher = more binding, comparable within an allelic series)"
18,GCACTTAA,"13.8 upbm affinity estimate (log intensity, higher = more binding, comparable within an allelic series)"
19,GCCACTTA,"14 upbm affinity estimate (log intensity, higher = more binding, comparable within an allelic series)"
